# Reference: the supplement of paper PMC4466140
# What was measured:
# Test in all cases: SPOT peptide array binding signal intensity (averaged, normalized) (arbitrary units (background-subtracted, floor 0; scale differs between SH3 domains)); higher = stronger binding of the SH3 domain to the peptide
# [1] = target: CaNbp2
# How it was run: (§1)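 Detection of bound protein relied on anti-GST antibody, an HRP anti-mouse secondary and luminol, with imaging and quantification in Genespotter. The bound protein was GST-fused SH3 domains from four yeast species, incubated at 10 μg/ml overnight at 4°C in TBS-based blocking buffer on cellulose membranes carrying synthetic 15-mer peptides with cysteines replaced by serines. Binding signal is normalized, background-subtracted spot intensity averaged over replicates, in arbitrary units that differ between domains.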
# [2] = target: CaRvs167
# How it was run: as §1
# [3] = target: CaRvs167-3
# How it was run: as §1
# [4] = target: CaSho1
# How it was run: as §1
# [5] = target: CaSla1-D1-D2
# How it was run: as §1
# [6] = target: CaSla1-D3
# How it was run: as §1
# [7] = target: ScAbp1
# How it was run: as §1
# [8] = target: ScBbc1
# How it was run: as §1
# [9] = target: ScBem1-D1
# How it was run: as §1
# [10] = target: ScBzz1-D1
# How it was run: as §1
# [11] = target: ScBzz1-D2
# How it was run: as §1
# [12] = target: ScCyk3
# How it was run: as §1
# [13] = target: ScFus1
# How it was run: as §1
# [14] = target: ScHof1
# How it was run: as §1
# [15] = target: ScHse1
# How it was run: as §1
# [16] = target: ScLsb1
# How it was run: as §1
# [17] = target: ScLsb2
# How it was run: as §1
# [18] = target: ScLsb3
# How it was run: as §1
# [19] = target: ScLsb4
# How it was run: as §1
# [20] = target: ScMyo3
# How it was run: as §1
# [21] = target: ScMyo5
# How it was run: as §1
# [22] = target: ScNbp2
# How it was run: as §1
# [23] = target: ScPex13
# How it was run: as §1
# [24] = target: ScRvs167
# How it was run: as §1
# [25] = target: ScSho1
# How it was run: as §1
# [26] = target: ScSla1-D1-D2
# How it was run: as §1
# [27] = target: ScSla1-D3
# How it was run: as §1
# [28] = target: SpAbp1-D1
# How it was run: as §1
# [29] = target: SpBbc1
# How it was run: as §1
# [30] = target: SpBzz1-D1
# How it was run: as §1
# [31] = target: SpBzz1-D2
# How it was run: as §1
# [32] = target: SpCyk3
# How it was run: as §1
# [33] = target: SpHof1
# How it was run: as §1
# [34] = target: SpHof1-2
# How it was run: as §1
# [35] = target: SpHof1-3
# How it was run: as §1
# [36] = target: SpHse1
# How it was run: as §1
# [37] = target: SpLsb1
# How it was run: as §1
# [38] = target: SpLsb4
# How it was run: as §1
# [39] = target: SpMyo1
# How it was run: as §1
# [40] = target: SpNbp2
# How it was run: as §1
# [41] = target: SpPex13
# How it was run: as §1
# [42] = target: SpRvs167
# How it was run: as §1
# [43] = target: SpSla1-D1-D2
# How it was run: as §1
# [44] = target: SpSla1-D3
# How it was run: as §1
# [45] = target: AgAbp1
# How it was run: as §1
# [46] = target: AgBbc1
# How it was run: as §1
# [47] = target: AgBem1-D1
# How it was run: as §1
# [48] = target: AgBzz1-D1
# How it was run: as §1
# [49] = target: AgBzz1-D2
# How it was run: as §1
# [50] = target: AgCyk3
# How it was run: as §1
# [51] = target: AgFus1
# How it was run: as §1
# [52] = target: AgHof1
# How it was run: as §1
# [53] = target: AgHse1
# How it was run: as §1
# [54] = target: AgLsb1
# How it was run: as §1
# [55] = target: AgLsb4
# How it was run: as §1
# [56] = target: AgMyo5
# How it was run: as §1
# [57] = target: AgNbp2
# How it was run: as §1
# [58] = target: AgRvs167
# How it was run: as §1
# [59] = target: AgSho1
# How it was run: as §1
# [60] = target: AgSla1-D1-D2
# How it was run: as §1
# [61] = target: AgSla1-D3
# How it was run: as §1
# [62] = target: CaAbp1-D1
# How it was run: as §1
# [63] = target: CaAbp1-D2
# How it was run: as §1
# [64] = target: CaBbc1
# How it was run: as §1
# [65] = target: CaBem1-D1
# How it was run: as §1
# [66] = target: CaBzz1-D1
# How it was run: as §1
# [67] = target: CaBzz1-D2
# How it was run: as §1
# [68] = target: CaCyk3
# How it was run: as §1
# [69] = target: CaFus1
# How it was run: as §1
# [70] = target: CaHof1
# How it was run: as §1
# [71] = target: CaHse1
# How it was run: as §1
# [72] = target: CaLsb1
# How it was run: as §1
# [73] = target: CaLsb4
# How it was run: as §1
# [74] = target: CaMyo5
# How it was run: as §1
binder,measurement,setting,value
PAPPPPPRASRPTPN,SPOT peptide array binding signal intensity,[1],39.5
same,SPOT peptide array binding signal intensity,[2],223
same,SPOT peptide array binding signal intensity,[3],6.25
same,SPOT peptide array binding signal intensity,[4],3.5
same,SPOT peptide array binding signal intensity,[5],242
same,SPOT peptide array binding signal intensity,[6],3.75
same,SPOT peptide array binding signal intensity,[7],3
same,SPOT peptide array binding signal intensity,[8],72.5
same,SPOT peptide array binding signal intensity,[9],2
same,SPOT peptide array binding signal intensity,[10],36
same,SPOT peptide array binding signal intensity,[11],24
same,SPOT peptide array binding signal intensity,[12],2
same,SPOT peptide array binding signal intensity,[13],10
same,SPOT peptide array binding signal intensity,[14],56.2
same,SPOT peptide array binding signal intensity,[15],6
same,SPOT peptide array binding signal intensity,[16],49.2
same,SPOT peptide array binding signal intensity,[17],3.5
same,SPOT peptide array binding signal intensity,[18],1110
same,SPOT peptide array binding signal intensity,[19],394
same,SPOT peptide array binding signal intensity,[20],40.5
same,SPOT peptide array binding signal intensity,[21],22
same,SPOT peptide array binding signal intensity,[22],10.5
same,SPOT peptide array binding signal intensity,[23],304
same,SPOT peptide array binding signal intensity,[24],966
same,SPOT peptide array binding signal intensity,[25],45
same,SPOT peptide array binding signal intensity,[26],565
same,SPOT peptide array binding signal intensity,[27],1.5
same,SPOT peptide array binding signal intensity,[28],14.5
same,SPOT peptide array binding signal intensity,[29],1
same,SPOT peptide array binding signal intensity,[30],208
same,SPOT peptide array binding signal intensity,[31],6.5
same,SPOT peptide array binding signal intensity,[32],3
same,SPOT peptide array binding signal intensity,[33],5.5
same,SPOT peptide array binding signal intensity,[34],5.5
same,SPOT peptide array binding signal intensity,[35],57.5
same,SPOT peptide array binding signal intensity,[36],7.5
same,SPOT peptide array binding signal intensity,[37],69.5
same,SPOT peptide array binding signal intensity,[38],1170
same,SPOT peptide array binding signal intensity,[39],99.5
same,SPOT peptide array binding signal intensity,[40],29.5
same,SPOT peptide array binding signal intensity,[41],2.5
same,SPOT peptide array binding signal intensity,[42],915
same,SPOT peptide array binding signal intensity,[43],13
same,SPOT peptide array binding signal intensity,[44],≤ 0
SSSSTPPTLPPRRIE,SPOT peptide array binding signal intensity,[45],7.5
same,SPOT peptide array binding signal intensity,[46],673
same,SPOT peptide array binding signal intensity,[47],42
same,SPOT peptide array binding signal intensity,[48],49
same,SPOT peptide array binding signal intensity,[49],≤ 0
same,SPOT peptide array binding signal intensity,[50],2
same,SPOT peptide array binding signal intensity,[51],≤ 0
same,SPOT peptide array binding signal intensity,[52],55
same,SPOT peptide array binding signal intensity,[53],42.5
same,SPOT peptide array binding signal intensity,[54],1840
same,SPOT peptide array binding signal intensity,[55],9180
same,SPOT peptide array binding signal intensity,[56],93.5
same,SPOT peptide array binding signal intensity,[57],10
same,SPOT peptide array binding signal intensity,[58],2660
same,SPOT peptide array binding signal intensity,[59],1
same,SPOT peptide array binding signal intensity,[60],≤ 0
same,SPOT peptide array binding signal intensity,[61],≤ 0
same,SPOT peptide array binding signal intensity,[62],24
same,SPOT peptide array binding signal intensity,[63],34.5
same,SPOT peptide array binding signal intensity,[64],1390
same,SPOT peptide array binding signal intensity,[65],4
same,SPOT peptide array binding signal intensity,[66],16
same,SPOT peptide array binding signal intensity,[67],≤ 0
same,SPOT peptide array binding signal intensity,[68],2
same,SPOT peptide array binding signal intensity,[69],77
same,SPOT peptide array binding signal intensity,[70],8.75
same,SPOT peptide array binding signal intensity,[71],731
same,SPOT peptide array binding signal intensity,[72],57.5
same,SPOT peptide array binding signal intensity,[73],7260
same,SPOT peptide array binding signal intensity,[74],≤ 0
same,SPOT peptide array binding signal intensity,[1],76.5
same,SPOT peptide array binding signal intensity,[2],2810
same,SPOT peptide array binding signal intensity,[3],0.25
same,SPOT peptide array binding signal intensity,[4],≤ 0
same,SPOT peptide array binding signal intensity,[5],138
same,SPOT peptide array binding signal intensity,[6],≤ 0
same,SPOT peptide array binding signal intensity,[7],≤ 0
same,SPOT peptide array binding signal intensity,[8],61.5
same,SPOT peptide array binding signal intensity,[9],8
same,SPOT peptide array binding signal intensity,[10],3
same,SPOT peptide array binding signal intensity,[11],2
same,SPOT peptide array binding signal intensity,[12],2
same,SPOT peptide array binding signal intensity,[13],≤ 0
same,SPOT peptide array binding signal intensity,[14],122
same,SPOT peptide array binding signal intensity,[15],≤ 0
same,SPOT peptide array binding signal intensity,[16],2090
same,SPOT peptide array binding signal intensity,[17],1570
same,SPOT peptide array binding signal intensity,[18],11000
same,SPOT peptide array binding signal intensity,[19],4800
same,SPOT peptide array binding signal intensity,[20],111
same,SPOT peptide array binding signal intensity,[21],17.5
same,SPOT peptide array binding signal intensity,[22],≤ 0
same,SPOT peptide array binding signal intensity,[23],2100
same,SPOT peptide array binding signal intensity,[24],3870
same,SPOT peptide array binding signal intensity,[25],56.5
same,SPOT peptide array binding signal intensity,[26],6
same,SPOT peptide array binding signal intensity,[27],1.75
same,SPOT peptide array binding signal intensity,[28],≤ 0
same,SPOT peptide array binding signal intensity,[29],0.5
same,SPOT peptide array binding signal intensity,[30],219
same,SPOT peptide array binding signal intensity,[31],≤ 0
same,SPOT peptide array binding signal intensity,[32],4
same,SPOT peptide array binding signal intensity,[33],4.5
same,SPOT peptide array binding signal intensity,[34],12.2
same,SPOT peptide array binding signal intensity,[35],10
same,SPOT peptide array binding signal intensity,[36],16
same,SPOT peptide array binding signal intensity,[37],3060
same,SPOT peptide array binding signal intensity,[38],6340
same,SPOT peptide array binding signal intensity,[39],594
same,SPOT peptide array binding signal intensity,[40],≤ 0
same,SPOT peptide array binding signal intensity,[41],4
same,SPOT peptide array binding signal intensity,[42],3420
same,SPOT peptide array binding signal intensity,[43],≤ 0
same,SPOT peptide array binding signal intensity,[44],≤ 0
